Hits are enriched below; roughly 12% of the tested compounds scored in any of these assays.
SARS PLP yeast: SARS-CoV PLP inhibition in yeast; 330,000 tested, 0.19% active; AID 485353; S. cerevisiae expressing SARS-CoV PLpro, growth rescue; Potency, µM (titrated, usually from 32.9 µM), hits mostly activators; calls by dose curve; also: nearly all actives have a fitted effect of over 55% in size
Pf growth 96h: inhibits malaria parasite growth, 96 h; P. falciparum luciferase reporter growth, 96 h; Potency, µM (titrated, usually from 28.7 µM), actives largely listed as inhibitors; 320,000 tested, 6.9% active
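96 h incubation, 37 C, 5% CO2, of luciferase-reporter P. falciparum-infected RBCs (2% hematocrit, 0.05% parasitemia final) with test compounds; endpoint luminescence.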
Pf growth 48h: P. falciparum growth inhibition at 48 hours (one generation); P. falciparum luciferase growth in erythrocytes, 48 h; Potency, µM (top dose mostly 28.7 µM), hits mostly inhibitors; 310,000 tested, 5.9% active; AID 504832
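A one-generation exposure of luciferase-tagged malaria parasites in RPMI 1640/Albumax erythrocyte culture, 37 C and 5% CO2. Inhibition is inferred from decreased luminescence after adding detection reagent.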
Sm TGR inh: inhibitors of Schistosoma mansoni thioredoxin glutathione reductase | purified TGR, DTNB reduction, TNB absorbance 405 nm | AID 485364 | Q962Y6 | 360,000 tested, 3% active | Potency, µM (doses to about 114 µM), usual class: inhibitors; also: nearly all actives have a fitted effect of over 60% in size
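Kinetic colorimetric format: TGR-catalysed, NADPH-driven DTNB reduction monitored via TNB absorbance. Enzyme dispensed at 20 nM; compound exposure 15 min at room temperature before reaction start.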
AmpC detergent: AmpC beta-lactamase inhibition with detergent present; Potency, µM (titrated, usually from 114 µM), usual class: inhibitors; 370,000 tested, 0.041% active; AmpC hydrolysis of nitrocefin, absorbance 480 nm, 0.01% Triton; also: nearly all actives have a fitted effect of over 25% in size
Target sequence (P00811 whole entry, looked up): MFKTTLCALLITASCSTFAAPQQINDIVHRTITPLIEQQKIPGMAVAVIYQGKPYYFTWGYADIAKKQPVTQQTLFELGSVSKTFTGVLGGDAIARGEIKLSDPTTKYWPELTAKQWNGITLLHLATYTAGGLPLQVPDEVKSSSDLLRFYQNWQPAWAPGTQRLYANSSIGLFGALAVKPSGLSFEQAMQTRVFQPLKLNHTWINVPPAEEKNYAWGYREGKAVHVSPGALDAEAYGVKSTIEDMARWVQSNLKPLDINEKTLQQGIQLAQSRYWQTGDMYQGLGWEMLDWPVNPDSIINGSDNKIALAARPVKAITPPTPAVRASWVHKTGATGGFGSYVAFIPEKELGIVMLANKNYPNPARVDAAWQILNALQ
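AmpC (5.3 nM in the dispensed reagent) in 20 mM phosphate pH 7.0 with 0.01% (detergent screen) or 0.0001% Triton X-100 was preincubated with compounds for 15 min at room temperature. Nitrocefin was then added from an 800 uM solution, and hydrolysis was followed at 480 nm.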
AmpC no deterg: AmpC beta-lactamase inhibition without detergent | P00811 | AmpC nitrocefin hydrolysis, absorbance 480 nm, 0.0001% Triton | Potency, µM (highest dose often 57.1 µM), most hits filed as inhibitors | 330,000 tested, 0.52% active; also: nearly all actives have a fitted effect of over 20% in size
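20 mM phosphate pH 7.0 + 0.01% (detergent screen) or 0.0001% Triton X-100; 5.3 nM AmpC reagent; cpd preinc 15 min RT; nitrocefin (800 uM stock) to start; A480 q20 s × 4 min; Activity was normalised to no-enzyme and no-compound control wells.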
Each line names hits and unclear results; the compound was inactive in the other large screens. Unless noted, calls follow the shape of the dose curve; as a rule, active = well fitted curve in the direction sought with a large enough effect; inconclusive = small, poorly fitted or top-dose-only effect, or another doubt; inactive = no such curve, though single readings can be large; an effect the other way counts as inactive or inconclusive.

O=C(COc1ccc(Cl)cc1)NCc1nnc2c3ccccc3c(-c3ccccc3)nn12	Pf growth 96h 13µM, AmpC detergent inconclusive
COc1ccc(CCNC(=O)CCCn2c(=O)c3ccccc3n(Cc3ccccc3)c2=O)cc1OC	none (no result: SARS PLP yeast, Pf growth 96h, Pf growth 48h, AmpC no deterg)
COc1ccc(Cn2ccc3nc(C)c(C(=O)N4CCN(c5ccccc5OC)CC4)cc3c2=O)cc1	none (no result: SARS PLP yeast, Pf growth 96h, Pf growth 48h, AmpC no deterg)
CC(=O)C1=C(c2ccc(Br)cc2)N(C(C)=O)n2c(nnc2C2CCCCC2)S1	none (no result: SARS PLP yeast, Pf growth 96h, Pf growth 48h, AmpC no deterg)
COc1ccc(F)c(CN2CCN(CCc3ccccc3)C(CCO)C2)c1 (centres undefined)	Pf growth 96h 3.7µM
COC1=C(c2ccccc2)C(=O)c2ccccc2C1=O	Pf growth 96h 1.17µM, Pf growth 48h 1.47µM
CC(=O)c1cccc(NC(=O)Nc2c(C)nn(C)c2C)c1	none
O=C(CC(c1ccccc1)c1ccccc1)Nc1ccncc1	Pf growth 96h 10µM, Pf growth 48h inconclusive
O=C(COC(=O)c1cc(-c2ccc(Cl)s2)nc2ccccc12)NCc1ccco1	Sm TGR inh 7.9µM (no result: Pf growth 96h)
CCCCCn1c(CN2CCN(c3cccc(Cl)c3)CC2)nc2c1c(=O)[nH]c(=O)n2C	Pf growth 96h inconclusive, Pf growth 48h 13µM
CCC1=C2CC[C@H]3C(=O)N(C)C(=O)[C@H]3[C@H]2[C@@]2(Cc3ccccc3)C(=NCCOC)OC(=O)N2C1=O	none
O=c1ccc(S(=O)(=O)N2CCCC2)cn1Cc1ccc(Cl)cc1Cl	Pf growth 96h inconclusive, Pf growth 48h inconclusive, AmpC detergent inconclusive
COC(=O)c1ccccc1S(=O)(=O)N1CCC(C(=O)NCc2ccco2)CC1	Pf growth 96h inconclusive
CC(=O)c1cccc(Nc2cc(C)nc3ccc(C)cc23)c1	Pf growth 96h inconclusive, Pf growth 48h 4.1µM
COc1cc(C2C(=O)c3ccccc3C2=O)ccc1O	none
O=C(NC1CCCCC1)c1cc2ccccc2cc1O	Pf growth 96h 1.85µM, Pf growth 48h 5.22µM, AmpC no deterg 20µM
CCC(=O)Nc1ccc(S(=O)(=O)Nc2ncccn2)cc1	Pf growth 96h 9.3µM (no result: Pf growth 48h)
Cc1cccc(NC(=S)N2CCC(C(N)=O)(N3CCCCC3)CC2)c1C	none
CN(CC(=O)Nc1ccc(OC(F)(F)F)cc1)C(=O)Cn1c(=O)cnc2ccccc21	Pf growth 96h inconclusive, Pf growth 48h inconclusive
COCCCN1CN(Cc2ccccc2)CNC1=S	none
CCC1=C(OC(=O)N(CC)CC)N2C(=O)OC(=NCCOC)[C@]2(Cc2ccccc2)[C@H]2C1=CC[C@H]1C(=O)N(C)C(=O)[C@H]12	Pf growth 96h inconclusive, Pf growth 48h 10µM
CCc1ccc(CN2CCC(CO)(CC3CCCCO3)CC2)o1 (centres undefined)	none
O=C(c1ccco1)N1CCN(C2CC(=O)N(c3ccc4c(c3)OCO4)C2=O)CC1 (centres undefined)	none (no result: Pf growth 96h)
COc1ccccc1-n1c(CNC(=O)c2ccco2)nnc1SCC(=O)Nc1nccs1	AmpC detergent inconclusive (no result: Pf growth 48h)
O=C1C(Cc2ccccc2)Nc2ncnc(N3CCCCC3)c2N1Cc1ccccc1 (centres undefined)	none (no result: Pf growth 96h, Pf growth 48h, Sm TGR inh, AmpC detergent)
Cc1ccc(Cn2ccc(NC(=O)c3cc(-c4ccc(F)cc4)on3)n2)cc1	Pf growth 96h 3.29µM
COc1ccc(OCC(O)Cn2c(=N)n(CCN3CCOCC3)c3ccccc32)cc1 (centres undefined)	Pf growth 48h inconclusive (no result: Pf growth 96h)
COc1cc(NCc2ccc3nc(N)nc(N)c3c2C)cc(OC)c1OC	Pf growth 96h 0.0048µM, Pf growth 48h 0.006µM (no result: SARS PLP yeast, Sm TGR inh, AmpC detergent, AmpC no deterg)
O=C1NS(=O)c2cc([N+](=O)[O-])cc([N+](=O)[O-])c21 (centres undefined)	none (no result: Sm TGR inh)
O=C(/C=C/c1ccco1)Oc1cccc2cccnc12	Pf growth 96h 5.9µM, Pf growth 48h 5.2µM, Sm TGR inh inconclusive
O=C(Nc1ccc(N2CCOCC2)cc1)Nc1ccc2nc(-c3ccco3)c(-c3ccco3)nc2c1	Pf growth 48h inconclusive, Sm TGR inh 4.47µM
O=[N+]([O-])c1ccccc1/C=C/C=N/Nc1ccc(S(=O)(=O)Nc2ccc(Cl)cc2)cc1[N+](=O)[O-]	Pf growth 48h 11.7µM
Cc1ccc(S(=O)(=O)N2CC(O)CC2C(=O)O)cc1 (centres undefined)	none
Cc1ccc(CN2CCN(Cc3ccc(-n4cccn4)cc3C)CC2CCO)cc1 (centres undefined)	Pf growth 48h 10µM
CCCn1ncc(CN2CCC(CO)(Cc3ccc(OC)cc3)CC2)c1C	Pf growth 96h 0.37µM
Cc1ccccc1OCc1ccc(-c2nc(C#N)c(NCCCN(C)C)o2)o1	none (no result: SARS PLP yeast, Pf growth 96h, Pf growth 48h, AmpC no deterg)
COc1cn(-c2ccccc2)nc1C(=O)NCc1ccc(C)cc1	Pf growth 96h 8.3µM, Pf growth 48h inconclusive
CN(C)Cc1cc(O)c(CN(C)C)cc1O	Sm TGR inh 2.5µM
CC1(C)CCC(C)(C)c2cc(NC(=O)c3ccc(C(=O)O)cc3)ccc21	none (no result: SARS PLP yeast, Sm TGR inh, AmpC detergent, AmpC no deterg)
O=C(c1cnn2c(C(F)F)cc(-c3ccccc3)nc12)N1CCCCC1c1cccnc1 (centres undefined)	Pf growth 96h inconclusive, Pf growth 48h 1.7µM
C#CCOn1c(-n2nc(C)cc2C)nc2ccccc2c1=O	Pf growth 96h inconclusive
Oc1ccc2ccccc2c1CN1CCN(C/C=C/c2ccccc2)CC1	Pf growth 96h 9.3µM, Pf growth 48h inconclusive, Sm TGR inh 2.8µM
COc1ccc(O[C@H]2C=C[C@@H](c3ccccc3)O[C@@H]2CO/N=C(\C)CCN2CCCCc3nc(C)c(C)cc32)cc1	Pf growth 96h inconclusive, Pf growth 48h 1.7µM, AmpC detergent inconclusive
COC(=O)CN=C1OC(=O)N2C(=O)C3=C4[C@@H](C[C@H]5C(=O)N(c6ccccc6)C(=O)[C@H]5[C@H]4[C@@]12Cc1ccccc1)[C@H]1C(=O)N(c2ccccc2)C(=O)[C@H]1[C@H]3C	Pf growth 96h inconclusive, Pf growth 48h 12µM
CCN(CC)S(=O)(=O)c1ccc(OC)c(NC(=O)c2cc(C)on2)c1	none
CC(C)CCNC(=O)c1ccc(C2SCC(=O)N2Cc2ccco2)cc1 (centres undefined)	Pf growth 48h inconclusive, Sm TGR inh 25µM
CC(NC(=O)C1CCCCC1)C(c1cccs1)N1CCN(C)CC1 (centres undefined)	none
Cn1c(SCC(=O)N/N=C/c2ccc([N+](=O)[O-])s2)nnc1-c1ccc(Cl)cc1	Pf growth 96h 5.22µM, Pf growth 48h 10.4µM, Sm TGR inh inconclusive
Cc1ccc(NC(=O)CCC(=O)OCCCC(F)(F)C(F)(F)F)cc1	none
CCOC(=O)C1CCN(C(=O)CSc2n[nH]c(-c3ccccc3)n2)CC1	none (no result: SARS PLP yeast, Pf growth 96h, Pf growth 48h, AmpC no deterg)
O=C(COc1ccc(Nc2ccccc2)cc1)Nc1ccncc1	Sm TGR inh 45µM, AmpC detergent inconclusive
COC(=O)[C@@]12CCCN1[C@H](c1ccc(-c3cccc(Cl)c3)c(OC)c1)[C@H]1C(=O)N(C)C(=O)[C@H]12	Pf growth 96h 0.33µM, Pf growth 48h 2.3µM, Sm TGR inh inconclusive
